Source: PubChem BioAssay
A selection: hits, their analogues and other compounds. The true share with any hit is near 3.1%.
SIRT5 inh = SIRT5 desuccinylase inhibitors, primary screen, biochemical, fluorescence imaging, single point, set 5; NAD-dependent protein deacylase sirtuin-5, mitochondrial (Homo sapiens), Q9NXA8; inhibition, % at 15 µM; AID 652115, 2013; hit rate 1.1% among 330,000; Purified SirT5, succinyl-peptide AMC, trypsin-coupled fluorescence; in the data active = inhibition above about 15%
Casp6 inh = human caspase-6 inhibitors, primary screen, biochemical, VEID-R110 fluorescence, single point, set 2. P55212. hit rate 0.53% among 350,000. purified caspase-6, Z-VEID-R110 cleavage fluorescence. AID 686996, 2013. inhibition, % at 12.5 µM;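 active = mean inhibition across replicates at least about 35%, with every replicate also reaching that limit, limit read from the data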;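 note: 0% = median of neutral control wells and 100% = no fluorescence left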
FGF22 binding = binders of human FGF22 protein, primary screen, FGF22 synaptogenesis inhibitor project, biophysical, thermal shift, single point | Fibroblast growth factor 22 (Homo sapiens), Q9HCT0 | recombinant FGF22 thermal shift, SYPRO orange fluorescence; percent of sucrose octasulfate shift, DMSO zero | activity (Tm shift, normalised), % at 9.99 µM | hit rate 1.5% among 340,000;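 active = mean Tm shift, scaled 0 neutral to 100 positive control, at about 1.3% or above, every replicate too, limit read from the data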
ERAP1 inh = human ERAP1 aminopeptidase inhibitors, primary screen, biochemical, single point, plate reader. Endoplasmic reticulum aminopeptidase 1 (Homo sapiens), Q9NZ08. recombinant ERAP1, Leu-AMC fluorescence, 60 min. inhibition, % at 10.7 µM. hit rate 0.15% among 340,000;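 active = mean replicate inhibition of at least 30%, or all replicates individually reaching that 30% level; inactive = mean below 30% and not every replicate reaching it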;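 note: 0% = neutral control wells and 100% = L-leucinethiol positive control wells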
Target sequence (Q9NZ08 whole entry, looked up): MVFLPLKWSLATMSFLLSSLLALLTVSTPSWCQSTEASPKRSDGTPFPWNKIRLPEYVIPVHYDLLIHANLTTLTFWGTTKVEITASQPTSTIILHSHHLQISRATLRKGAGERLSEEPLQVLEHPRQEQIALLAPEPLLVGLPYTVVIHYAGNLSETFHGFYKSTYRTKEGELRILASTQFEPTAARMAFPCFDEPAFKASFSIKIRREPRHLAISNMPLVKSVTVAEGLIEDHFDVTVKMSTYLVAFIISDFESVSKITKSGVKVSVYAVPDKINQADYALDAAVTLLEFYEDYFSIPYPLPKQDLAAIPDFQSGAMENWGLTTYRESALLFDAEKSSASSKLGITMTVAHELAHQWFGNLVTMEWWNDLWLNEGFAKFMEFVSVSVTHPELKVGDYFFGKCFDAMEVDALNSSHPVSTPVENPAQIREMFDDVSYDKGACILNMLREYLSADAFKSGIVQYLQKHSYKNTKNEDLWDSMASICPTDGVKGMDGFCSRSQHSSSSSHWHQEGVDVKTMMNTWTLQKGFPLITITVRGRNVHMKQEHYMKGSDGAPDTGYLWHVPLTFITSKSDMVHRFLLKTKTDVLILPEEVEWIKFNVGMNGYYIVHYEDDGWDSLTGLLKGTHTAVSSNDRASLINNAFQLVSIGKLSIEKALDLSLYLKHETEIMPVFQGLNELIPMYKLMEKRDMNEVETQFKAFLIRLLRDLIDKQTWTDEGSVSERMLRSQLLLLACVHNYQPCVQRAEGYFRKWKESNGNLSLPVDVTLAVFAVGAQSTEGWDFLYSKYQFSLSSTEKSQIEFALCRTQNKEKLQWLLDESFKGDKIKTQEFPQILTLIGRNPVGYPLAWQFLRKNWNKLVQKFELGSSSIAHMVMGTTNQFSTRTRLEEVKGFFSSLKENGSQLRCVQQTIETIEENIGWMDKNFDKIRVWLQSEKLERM
* marks the source's active call; other numbers are inactive results; x = no result shown.

SMILES	SIRT5 inh	Casp6 inh	FGF22 binding	ERAP1 inh
O=C(CCN1C(=O)/C(=C\c2ccccc2F)SC1=S)Nc1ccc(C(=O)O)c(O)c1	9	14	x	-14
O=C(O)CCC(=O)Nc1ccc(C(=O)OCC(=O)c2ccc(Cl)cc2Cl)cc1	1	2	43*	0
O=c1[nH]c(=O)c2[nH]c(=S)[nH]c2[nH]1	x	1	-1	50*
CC(C)NC(=O)c1cccc2c(-c3ccc(F)c(F)c3)coc12	-2	16	0	-4
CO[C@H]1CN(C)C(=O)c2cc(NC(=O)c3ccccc3F)ccc2OC[C@H](C)NC[C@H]1C	-1	-2	0	0
COc1ccc(NC(=O)CSc2nccn2C)cc1S(N)(=O)=O	-3	-5	2.4*	-5
C#CCn1c(=NC(=O)c2ccc(Cl)s2)sc2cccc(OC)c21	4	-2	0	30*
Cc1ccccc1C(=O)N/N=C1\SCC(=O)N1Cc1ccco1	2	1	44*	1
Cc1[nH]c(=O)[nH]c(=O)c1NC(=O)c1ccc(OC(C)C)cc1	-1	-2	0	9
C[C@]12c3[nH]c4ccc(Cl)cc4c3CCN1C(=O)[C@@H](CC(=O)NCc1cccc(C(F)(F)F)c1)C[C@@H]2C(=O)N1CCOCC1	40*	4	0	0
OC[C@H]1[C@H](c2ccc(-c3ccc(F)cc3)cc2)[C@@H]2CN(Cc3cccnc3)CCCCN12	0	60*	0	-2
CN(C)CCCNC(=O)C[C@@H]1CC[C@@H](NC(=O)c2ccccc2F)[C@H](CO)O1	2	-1	0	2
CCSc1nc(N)nc2c1ncn2C1OC(CO)C(O)C1O (stereo not given)	x	0	0	3
CCC(=O)N[C@H]1CC[C@@H](CCn2cc(CN(C)C)nn2)O[C@@H]1CO	-2	1	0	0
O=C(C[C@@H]1CC[C@@H]2[C@H](COC[C@@H](O)CN2Cc2ccc3c(c2)OCO3)O1)N1CCOCC1	27*	2	0	0
CC1=CC(C)C2(CO)COC(c3ccc(O)cc3)C1C2C (stereo not given)	0	-1	43*	-8
COc1ccc(S(=O)(=O)Nc2ccc3c(c2)CC(=O)N([C@@H](C)CO)C[C@@H](C)[C@H](CN(C)C(=O)Nc2ccc(F)cc2)O3)cc1	x	x	0	x
COc1ccc2c3c([nH]c2c1)[C@H](CO)N(C(=O)C1CCCCC1)CC31CCN(C)CC1	-8	0	x	2
C/C(=N\Nc1ccc([N+](=O)[O-])cc1)c1cc2ccccc2o1	0	-1	44*	3
C=CCc1cccc2cc(C(=O)N(C)C)c(=O)oc12	2	2	x	0
CCOC(=O)[C@@H]1[C@H]2COc3ccccc3[C@H]2N2C(=O)N(c3ccc(C)cc3)C(=O)[C@]12C	x	2	0	2
CCn1cnc2c1c(=O)n(CC(=O)NCC(F)(F)F)c(=O)n2Cc1ccccc1	-5	3	0	58*
C[C@@H]1CN([C@H](C)CO)C(=O)c2cc(NC(=O)c3ccccc3)ccc2O[C@@H](C)CCCCO[C@H]1CN(C)Cc1ccc(C(=O)O)cc1	-3	3	0	1
